The text below walks through data of PubChem BioAssay AID778 (Sanford-Burnham Center for Chemical Genomics, 2007).

Each structure is given as a SMILES string. About 20,000 (21%) of roughly 96,000 compounds were called active. A selection follows. Values without a mark were called inactive.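 The calls were made as follows: active = CYP2C19 inhibition above a set limit at 5 µM in the primary screen (cut at about 50% in these data); inactive = the rest.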

Sequence of Cytochrome P450 2C19 (Homo sapiens) (P33261 whole entry, looked up): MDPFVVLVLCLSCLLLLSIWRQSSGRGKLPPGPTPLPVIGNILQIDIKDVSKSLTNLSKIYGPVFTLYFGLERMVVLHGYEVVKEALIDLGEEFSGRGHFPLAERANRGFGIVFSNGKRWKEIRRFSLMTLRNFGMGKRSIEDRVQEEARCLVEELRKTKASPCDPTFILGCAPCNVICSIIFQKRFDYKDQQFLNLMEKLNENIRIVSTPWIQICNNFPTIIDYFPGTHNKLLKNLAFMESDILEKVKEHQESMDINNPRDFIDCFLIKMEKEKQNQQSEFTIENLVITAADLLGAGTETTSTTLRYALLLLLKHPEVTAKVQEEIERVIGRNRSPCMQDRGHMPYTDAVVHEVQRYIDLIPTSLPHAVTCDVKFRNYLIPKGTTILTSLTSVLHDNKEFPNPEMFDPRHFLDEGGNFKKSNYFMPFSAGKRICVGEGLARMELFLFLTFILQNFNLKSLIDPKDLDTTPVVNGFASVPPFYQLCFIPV

This test addresses Cytochrome P450 2C19 (Homo sapiens) (UniProt P33261). The test can be described thus: blockers of cytochrome P450 2C19 activity – biochemical, luminescence, ADME assay, primary screen (AID 778).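 Also: plate controls were negative control wells for no effect and 2.5 mM tranylcypromine positive control for full effect.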 The following applies: CYP2C19 Supersomes, luciferin-H EGE luminescence, 30 min; at 5 µM; active compounds read high.
Turning to `COc1cccc(-c2nnc(SCCOc3ccc4c(C)cc(=O)oc4c3)o2)c1`, the inhibition is -15.6%.
For `CCN(CC(=O)NCc1cccs1)c1nnnn1-c1ccccc1`, the inhibition was 27.1%.
Take `NC(=O)c1c(NC(=O)CSc2nnc(-c3ccco3)n2N)sc2c1CCCC2`: the inhibition is 33.7%.
Take `O=C(Nc1ccc(S(=O)(=O)N2CCc3ccccc3C2)cc1)c1ccccc1`: the inhibition was 0.3%.
As for `CC(CC(=O)Nc1cc(C(F)(F)F)ccc1Cl)c1ccccc1` (stereo not drawn), the figure is 61% (active).
For the molecule `CCOC(=O)C1CCN(c2ncnc3c2oc2ccc(Br)cc23)CC1`, the inhibition is 43.1%.
`Nn1c(SCC(=O)NC(=O)NC2CCCC2)nnc1-c1ccccc1F`: the inhibition is 27.9%.
Take `O=C(NCc1cccs1)C1CCN(S(=O)(=O)c2ccc3c(c2)OCCO3)CC1`: the inhibition was 17.6%.
As to `CC(Sc1nncn1C)C(=O)Nc1ccccc1-c1ccccc1` (stereo not drawn), the inhibition is 9.5%.
For `CCOC(=O)c1nnn(-c2nonc2-n2cccc2)c1CN1CCOCC1`, the inhibition was 3.7%.
On to `Clc1ccc(Cl)c(Oc2ccc(Oc3nc(Cl)ccc3Cl)cc2)n1`, for which the inhibition was -4.8%.
The same measure for `C=CCOc1c2ccc(C(=O)N(CC)c3ccc(OC)cc3)cc2nn1C`: 44.1%; for `CCOC(=O)c1ccc(NC(=O)CSc2nnc(COc3ccccc3OC)n2C)cc1`: 38.9%; for `CC1CCCN(c2ccc(C(=O)NCCc3ccccc3)cn2)C1` (stereo not drawn): 60.7% (active).
Consider `Clc1ccccc1SCc1nc2ccccc2[nH]1`, for which the inhibition was 83.2% (active).
For `COc1ccc(NC(=O)CN2CCN(S(=O)(=O)c3ccc(F)cc3)CC2)cc1Cl`, the inhibition is 0.5%.
On to `COc1ccc2c(c1OC)C(=O)OC2c1c(O)nc(SC)n(-c2ccccc2)c1=O` (stereo not drawn), for which the inhibition is -15.5%.
With `CCN(CC)C(=O)CC1(c2ccccc2OC)CCOC(C(C)C)C1` (stereo not drawn), the inhibition was 73.3% (active).
Take `Cn1c(=O)[nH]c(=O)c2c1nc(N1CCN(CCO)CC1)n2CCSc1nc2ccccc2s1`: the inhibition was -15.3%.
The same measure for `CCOC(=O)CSc1ncc(-c2cccc(Cl)c2)cn1`: 11.1%; for `N=c1n(Cc2ccc(Cl)cc2)c2ccccc2n1CC(O)c1ccco1` (stereo not drawn): 83.1% (active).
In the case of `O=C(NCc1cccnc1)c1ccc(CS(=O)(=O)c2ccc(Br)cc2)o1`, the inhibition was 100% (active).
For `COc1ccc(NC(=O)CSc2nnc(-c3cccs3)n2Cc2ccco2)cc1OC`, the inhibition was 35.6%.
As for `c1ccc(-c2oc3ncnc(N4CCOCC4)c3c2-c2ccccc2)cc1`, the figure is 9.2%; as for `CCCn1nnnc1NC(=O)COc1ccc(Cl)cc1C`, 70.2% (active); as for `Cc1ccc(C(C(=O)NCc2ccco2)N(CC2CCCO2)C(=O)Cn2nnc3ccccc32)cc1` (stereo not drawn), 17.2%.
The same measure for `COc1ccc(-n2c(SCC(=O)Nc3ccc4c(c3)OCO4)nnc2C(C)N2CCCCC2)cc1` (stereo not drawn): 16.9%; for `Cc1noc(/C=C/c2ccco2)c1S(=O)(=O)N1CCC(C(=O)N2CCc3ccccc32)CC1`: 24.1%; for `Cn1cccc1C(=O)NC(=O)COC(=O)Cc1coc2ccc3ccccc3c12`: 31.8%.
On to `Cc1nonc1NC(=O)c1ccccc1Br`, for which the inhibition is -11.9%.
For `CC(C)(C)C(=O)CCN1C(=O)C2(OCCO2)c2ccccc21`, the inhibition was 30%.
With `c1csc(-c2cn3c(n2)SCC3)c1`, the inhibition is -13.7%.
With `Oc1ccc(/C=N/NC2=NCCCCC2)c(O)c1`, the inhibition was 13.9%.
Take `CC(=O)c1c(N2CCOCC2)nc(=S)n(-c2cc(C)ccc2C)c1C`: the inhibition is -10.5%.
`CC(C)NC(=O)CSc1ccccc1C(=O)NCc1ccc2c(c1)OCO2`: the inhibition is 33.8%.
`O=C(N/N=C/c1ccc(O)c(O)c1)C1c2ccccc2Oc2ccccc21`: the inhibition was -4.1%.
For the molecule `CC(=O)c1cccc(NC(=O)N2CCCC2C(=O)NCCc2ccccc2)c1` (stereo not drawn), the inhibition was 30.9%.
For the molecule `COC(=O)c1ccc(CSc2nc3cc(Cl)ccc3o2)cc1`, the inhibition is -5.7%.
For `COc1ccc(S(=O)(=O)N(CCCN2CCCC2=O)Cc2cc3c(C)ccc(C)c3[nH]c2=O)cc1`, the inhibition is 38.4%.
Take `CCN1CCN(C(=O)c2ccccc2N(C)S(=O)(=O)c2ccc(C)cc2)CC1`: the inhibition is -7.6%.
For the molecule `COC(=O)Cc1cc(=O)oc2c(C)c(O)ccc12`, the inhibition is 17.9%.
On to `COc1ccc(NC(=O)C(NC(C)=O)C(=O)NCc2ccccc2Cl)cc1` (stereo not drawn), for which the inhibition was 12.9%.
The same measure for `CC(C(=O)N1CCOCC1)N1c2cccc3cccc(c23)S1(=O)=O` (stereo not drawn): 80.5% (active); for `O=C1C=C(c2ccc(Cl)cc2)C(=O)N1Nc1ccccc1`: 19.7%; for `Oc1ccccc1CNc1ncc(Br)cc1Br`: 39.4%.
For `COc1ccc(NC(=S)N2N=CCC2c2ccccc2)cc1` (stereo not drawn), the inhibition is 41.5%.
For `Cc1sc(NC(=O)C2C3CCC(O3)C2C(=O)O)c(C(=O)OC(C)C)c1-c1ccc(Cl)cc1` (stereo not drawn), the inhibition is 19.7%.
On to `O=C(NCCc1ccccc1)c1ccc(OCCOc2ccccc2)cc1`, for which the inhibition is -7.8%.
The same measure for `Nc1nnc(C2CCCC2)s1`: 8.1%; for `CCOC(=O)C1=C(CN2CCc3ccccc32)NC(=O)NC1c1cccc([N+](=O)[O-])c1` (stereo not drawn): 63.5% (active).
Consider `CC1CSc2nnc(CCc3ccccc3)n21` (stereo not drawn), for which the inhibition was 2.1%.
As to `Cc1ccc(NC(=O)c2ccc(CSc3ncnc4nc[nH]c34)cc2)c(C)c1`, the inhibition was 11.8%.
Take `C=CCn1c(SCc2c(C(=O)OC)sc(N)c2C(=O)OC)nnc1-c1ccc(Cl)cc1`: the inhibition is 57.1% (active).
On to `O=C(Nc1ccon1)c1sc2ccccc2c1Cl`, for which the inhibition is 1.4%.
As for `CC(NC(=O)C1CCC(CNc2c(N3CCOCC3)c(=O)c2=O)CC1)c1ccccc1` (stereo not drawn), the figure is -2.1%.
With `COc1cc(/C=N/Nc2nn3cnnc3c3ccccc23)cc(OC)c1OC`, the inhibition was 18.8%.
Regarding `COc1cccc(C(=O)Nc2c3c(nn2-c2cccc(C)c2C)CS(=O)(=O)C3)c1OC`, the inhibition is -2.2%.
As to `COC(=O)C(C(=O)Nc1cccc(C)n1)C1CCCCCC1` (stereo not drawn), the inhibition was 80.7% (active).
Regarding `COc1ccc(C(C)=O)cc1COC(=O)Cn1cnc2ccccc2c1=O`, the inhibition was 28.2%.
`CCOc1ccc(C2C(C(=O)O)c3ccccc3C(=O)N2CCN2CCOCC2)cc1` (stereo not drawn): the inhibition is -12.7%.
As for `COc1ccccc1N=C(C)C1=C(O)COC1=O`, the inhibition was 27.5%.
With `CCCc1nc2ccccc2c(C(=O)OCC(=O)c2ccc3c(c2)NC(=O)CO3)c1CC`, the inhibition was -9.7%.
Take `O=C(O)CCCCc1nc2ccccc2s1`: the inhibition is -6.9%.
As for `CN1CCN(S(=O)(=O)c2ccc(NC(=O)C3CCCO3)cc2)CC1` (stereo not drawn), the figure is 3.5%; as for `COc1ccc(Cc2nnc(SC)[nH]c2=O)cc1`, -4.5%.
Take `CC(=O)c1c(C)n(-c2ccc(N(C)C)cc2)c2ccc(OCC(N)=O)cc12`: the inhibition was 18.6%.
In the case of `Cc1cc(-c2ccccc2)n2nc(C)c(-c3ccccc3)c2n1`, the inhibition was 30.7%.
As to `CCCOC(=O)C1=C(C)NC2=C(C(=O)C(C(=O)OC)C(C)C2)C1c1ccc(N(C)C)cc1` (stereo not drawn), the inhibition is 3.6%.
Turning to `COc1ccc(C(=O)N2CCc3cc(OC)c(OC)cc3C2c2cccc([N+](=O)[O-])c2)cc1` (stereo not drawn), the inhibition was 53.7% (active).
`O=C(Nc1ccccc1F)c1cc(S(=O)(=O)N2CCCCC2)cs1`: the inhibition is 62% (active).
With `CC(=O)Nc1ccc(N2C(=O)C3C4CC(=O)C(c5ccccc54)C3C2=O)cc1` (stereo not drawn), the inhibition was 30.7%.
As for `CCOc1cc(CN2CCN(C(=O)CC(C)C)CC2)ccc1OC`, the inhibition was -10.6%.
Regarding `Cn1cc(S(=O)(=O)N2CCN(c3ccc(F)cc3)CC2)c(=O)n(C)c1=O`, the inhibition was 26.4%.
`CC/C(C)=N/Nc1nc2sc3c(c2c(=O)[nH]1)CC(C)(C)OC3`: the inhibition is 36.9%.
Take `O=C(O)CN1C(=O)CC(Cc2ccccc2)C1=O` (stereo not drawn): the inhibition was -1%.
For `COc1ccc(CCN(C)C(=O)C2CCCN(Cc3ccc(OC)c(OC)c3)C2)cc1OC` (stereo not drawn), the inhibition was 13.3%.
As to `CC1=CC(C)(C)NC(=S)N1c1ccccc1`, the inhibition is 58.1% (active).
For the molecule `CCc1nc2ccccc2n(CCOCCOCCn2c(=O)c(CC)nc3ccccc32)c1=O`, the inhibition is 24.1%.
For `CCN1CCc2c(C#N)c(NCc3ccccc3)nc(NCCO)c2C1`, the inhibition was 9%.
`COc1ccc(C(=O)Nc2ccccc2C(=O)N/N=C/c2ccc(O)c(OC)c2)cc1`: the inhibition was 87.2% (active).
Regarding `CCOC(=O)c1ccc2c(c1)nc(SCC(=O)NC(C)C)n2CC`, the inhibition is 85.7% (active).
Consider `Cc1cccc(Nc2ccccc2C(=O)NCc2ccco2)c1C`, for which the inhibition is 22.7%.
As for `COc1cc(/C=C(/NC(=O)c2ccccc2)C(=O)Nc2cccc(O)c2)c([N+](=O)[O-])cc1OC`, the figure is 6.1%; as for `COc1ccc(-c2csc3nc(-c4ccccc4F)oc(=O)c23)cc1OC`, 25.3%; as for `O=C(/C=C/NNC(=O)c1cccc(Br)c1)c1ccccc1`, 76.7% (active).
On to `Cc1ccc(C2C(C#N)C(C#N)N3CCCN23)cc1` (stereo not drawn), for which the inhibition is -7.9%.
On to `CCn1c(Cc2ccccc2)nnc1SCc1nc2ccccc2c(=O)[nH]1`, for which the inhibition was 70.3% (active).
As for `CC(=NCc1ccco1)c1c(C(F)(F)F)[nH]n(-c2nc3ccccc3s2)c1=O`, the figure is 28.3%.
Turning to `C[C@@H](Nc1nc(-c2ccccc2)nc2c1oc1ccccc12)C(=O)O`, the inhibition was 1.5%.
The same measure for `CCOc1cc(CNCCN(C)C)c(Cl)cc1OCC(=O)NCCc1ccccc1`: -1.1%.
The same measure for `Cc1ccc(CC2CC(=O)N(c3ccc4c(c3)OCCO4)C2=O)cc1` (stereo not drawn): 62.6% (active); for `CN1C(=O)c2ccccc2C(C(=O)NCCCN2CCCC2)C1c1c[nH]c2ccccc12` (stereo not drawn): -6.7%; for `CCCn1c(C)cc(C(=O)COC(=O)c2c(C)nn(-c3ccccc3)c2C)c1C`: 88.6% (active).
Turning to `O=C1/C(=C\Nc2ccccc2)CCN1c1ncccn1`, the inhibition is 7.1%.
Turning to `COC(=O)[C@H](Cc1ccccc1)NC(=O)N1CC(C)OC(C)C1` (stereo partly drawn), the inhibition was 8.3%.
`COc1ccc(Nc2nc(-c3ccccc3)cs2)cc1`: the inhibition is 35.2%.
Regarding `COc1ccccc1/C=C/C1=NC(=C\N(C)C)/C(=O)O1`, the inhibition is 19.5%.
On to `COc1ccc(Cl)cc1C(=O)Nc1ccc(N(C)C(C)=O)cc1`, for which the inhibition is 25.6%.
